Source: PubChem BioAssay AID1159580 (chemical genetic matrix, 2015)
Out of some 5,500 compounds screened, about 2,000 (36%) were called active. Another 18% or so got no clear call; they are omitted. Cut-off read from the data, not from the text of the source: active = normalized growth mostly below about 0.91 (no sharp cut-off); inconclusive = no clear call, values can overlap the other calls; inactive = mostly above about 0.92. The list shows a part of the results.

Assay: chemical genetic growth profiling, strain panel (AID 1159580);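 note: tested at 20 µM; growth read once vehicle control cultures reached saturation at 30 °C; 1 = growth at the plate median or of vehicle wells; lower values mean less growth of the strain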
Conditions: growth OD

Measured: normalized growth

CC(C)(Oc1ccc(Cl)cc1)C(=O)O
inactive: S. cerevisiae deletion strains, locus YJR075W, strain HOC1, hits give low values 0.992 | S. cerevisiae deletion strains, locus YKL009W, strain mrt4, hits give low values 0.983 | S. cerevisiae deletion strains, locus YKL068W, hits give low values 0.967 | S. cerevisiae deletion strains, locus YKL085W, strain MDH1 (second series), hits give low values 0.981 | S. cerevisiae deletion strains, locus YKL085W, strain MDH1, hits give low values 0.981 | S. cerevisiae deletion strains, locus YKL160W, strain elf1, hits give low values 1.02 | S. cerevisiae deletion strains, locus YKL190W, strain CNB1, hits give low values 0.996 | S. cerevisiae deletion strains, locus YKR001C, strain vps1, hits give low values 0.973 | S. cerevisiae deletion strains, locus YKR026C, strain gcn3, hits give low values 1 | S. cerevisiae deletion strains, locus YKR091W, strain srl3, hits give low values 0.999 | S. cerevisiae deletion strains, locus YLL001W, strain dnm1, hits give low values 1 | S. cerevisiae deletion strains, locus YLL026W, hits give low values 1.01 | S. cerevisiae deletion strains, locus YLL041C, strain sdh2, hits give low values 0.996 | S. cerevisiae deletion strains, locus YLR027C, strain aat2, hits give low values 1.01 | S. cerevisiae deletion strains, locus YLR039C, strain RIC1, hits give low values 0.967 | S. cerevisiae deletion strains, locus YLR058C, strain SHM2, hits give low values 0.994 | S. cerevisiae deletion strains, locus YLR102C, strain apc9, hits give low values 0.987 | S. cerevisiae deletion strains, locus YLR221C, strain rsa3, hits give low values 0.981 | S. cerevisiae deletion strains, locus YLR258W, strain gsy2, hits give low values 1.03 | S. cerevisiae deletion strains, locus YLR262C, strain YPT6 (second series), hits give low values 1 | S. cerevisiae deletion strains, locus YLR262C, strain YPT6, hits give low values 0.948 | S. cerevisiae deletion strains, locus YLR268W, strain sec22, hits give low values 0.927 | S. cerevisiae deletion strains, locus YLR320W, strain mms22, hits give low values 0.98 | S. cerevisiae deletion strains, locus YLR330W, strain CHS5, hits give low values 0.985 | S. cerevisiae deletion strains, locus YLR342W, strain FKS1 (second series), hits give low values 1.06 | S. cerevisiae deletion strains, locus YLR342W, strain FKS1, hits give low values 1.03 | S. cerevisiae deletion strains, locus YLR357W, strain rsc2, hits give low values 1.03 | S. cerevisiae deletion strains, locus YLR370C, strain arc18, hits give low values 1.02 | S. cerevisiae deletion strains, locus YLR371W, strain rom2, hits give low values 0.98 | S. cerevisiae deletion strains, locus YLR384C, strain iki3, hits give low values 0.991 | S. cerevisiae deletion strains, locus YLR418C, strain cdc73, hits give low values 1 | S. cerevisiae deletion strains, locus YML016C, strain PPZ1, hits give low values 0.995 | S. cerevisiae deletion strains, locus YML032C, strain rad52, hits give low values 0.958 | S. cerevisiae deletion strains, locus YML120C, strain ndi1, hits give low values 0.983 | S. cerevisiae deletion strains, locus YML124C, strain tub3, hits give low values 0.99 | S. cerevisiae deletion strains, locus YMR058W, strain fet3, hits give low values 1.01 | S. cerevisiae deletion strains, locus YMR078C, strain ctf18, hits give low values 0.978 | S. cerevisiae deletion strains, locus YMR125W, strain sto1, hits give low values 1.05 | S. cerevisiae deletion strains, locus YMR129W, hits give low values 1.02 | S. cerevisiae deletion strains, locus YMR205C, strain PFK2, hits give low values 0.991 | S. cerevisiae deletion strains, locus YMR223W, strain ubp8, hits give low values 1.03 | S. cerevisiae deletion strains, locus YMR231W, strain pep5, hits give low values 0.999 | S. cerevisiae deletion strains, locus YMR263W, strain SAP30, hits give low values 0.985 | S. cerevisiae deletion strains, locus YMR307W, strain GAS1, hits give low values 1.09 | S. cerevisiae deletion strains, locus YNL067W, strain RPL9B, hits give low values 0.977 | S. cerevisiae deletion strains, locus YNL071W, strain lat1, hits give low values 1.02 | S. cerevisiae deletion strains, locus YNL128W, strain TEP1, hits give low values 0.996 | S. cerevisiae deletion strains, locus YNL153C, strain GIM3, hits give low values 0.979 | S. cerevisiae deletion strains, locus YNL209W, strain ssb2, hits give low values 1.02 | S. cerevisiae deletion strains, locus YNL233W, strain BNI4, hits give low values 0.994 | S. cerevisiae deletion strains, locus YNL248C, strain rpa49, hits give low values 1.05 | S. cerevisiae deletion strains, locus YNL250W, strain rad50, hits give low values 0.985 | S. cerevisiae deletion strains, locus YNL271C, strain bni1, hits give low values 0.983 | S. cerevisiae deletion strains, locus YNL298W, strain CLA4, hits give low values 0.963 | S. cerevisiae deletion strains, locus YNL307C, strain MCK1, hits give low values 0.976 | S. cerevisiae deletion strains, locus YNL322C, strain KRE1 (second series), hits give low values 0.996 | S. cerevisiae deletion strains, locus YNL322C, strain KRE1, hits give low values 0.995 | S. cerevisiae deletion strains, locus YNR049C, strain mso1, hits give low values 1.01 | S. cerevisiae deletion strains, locus YNR052C, strain pop2, hits give low values 0.98 | S. cerevisiae deletion strains, locus YOL006C, strain TOP1, hits give low values 0.941 | S. cerevisiae deletion strains, locus YOL012C, strain htz1 0.835 | S. cerevisiae deletion strains, locus YOL147C, strain pex11, hits give low values 0.987 | S. cerevisiae deletion strains, locus YOR001W, strain rrp6, hits give low values 0.962 | S. cerevisiae deletion strains, locus YOR061W, strain CKA2, hits give low values 0.995 | S. cerevisiae deletion strains, locus YOR069W, strain VPS5, hits give low values 0.991 | S. cerevisiae deletion strains, locus YOR070C, strain gyp1, hits give low values 1.01 | S. cerevisiae deletion strains, locus YOR080W, strain dia2, hits give low values 1.01 | S. cerevisiae deletion strains, locus YOR083W, strain WHI5, hits give low values 0.985 | S. cerevisiae deletion strains, locus YOR106W, strain vam3, hits give low values 1.04 | S. cerevisiae deletion strains, locus YOR136W, strain idh2, hits give low values 0.989 | S. cerevisiae deletion strains, locus YOR144C, strain elg1, hits give low values 0.982 | S. cerevisiae deletion strains, locus YOR184W, strain ser1, hits give low values 0.964 | S. cerevisiae deletion strains, locus YOR265W, strain rbl2, hits give low values 1.01 | S. cerevisiae deletion strains, locus YOR270C, strain vph1, hits give low values 1.09 | S. cerevisiae deletion strains, locus YOR290C, strain snf2, hits give low values 1.03 | S. cerevisiae deletion strains, locus YOR316C, strain cot1, hits give low values 0.962 | S. cerevisiae deletion strains, locus YPL051W, strain arl3, hits give low values 1.04 | S. cerevisiae deletion strains, locus YPL055C, strain LGE1, hits give low values 0.996 | S. cerevisiae deletion strains, locus YPL078C, strain atp4, hits give low values 1.05 | S. cerevisiae deletion strains, locus YPL106C, strain sse1, hits give low values 1.06 | S. cerevisiae deletion strains, locus YPL240C, strain hsp82, hits give low values 1 | S. cerevisiae deletion strains, locus YPL241C, strain CIN2, hits give low values 0.994 | S. cerevisiae deletion strains, locus YPR119W, strain clb2, hits give low values 0.971 | S. cerevisiae deletion strains, locus YPR141C, strain kar3, hits give low values 0.982 | S. cerevisiae deletion strains, locus YPR163C, strain tif3, hits give low values 0.975 | S. cerevisiae deletion strains, locus YPR167C, strain met16, hits give low values 0.966 | S. cerevisiae deletion strains, strain wtn01, hits give low values 0.955 | S. cerevisiae strains, strain wild type, hits give low values 0.995
